Data on six compounds can be found in PubChem BioAssay.

The target in one experiment is Albumin (Bos taurus) (UniProt P02769). In words: compounds binding labelled BSA control protein – biochemical, small-molecule microarray, Alexa647 label, 635/667 nm fluorescence, artefact control for SMM control protein annotation, profiling panel (AID 1118).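 Also: score merges 667 nm emission intensity and signal-to-noise per printed compound spot.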 The settings on record: BSA-A647 binding, fluorescence 635 nm, higher = more signal.
Chain of Albumin (Bos taurus) (P02769 whole entry, looked up): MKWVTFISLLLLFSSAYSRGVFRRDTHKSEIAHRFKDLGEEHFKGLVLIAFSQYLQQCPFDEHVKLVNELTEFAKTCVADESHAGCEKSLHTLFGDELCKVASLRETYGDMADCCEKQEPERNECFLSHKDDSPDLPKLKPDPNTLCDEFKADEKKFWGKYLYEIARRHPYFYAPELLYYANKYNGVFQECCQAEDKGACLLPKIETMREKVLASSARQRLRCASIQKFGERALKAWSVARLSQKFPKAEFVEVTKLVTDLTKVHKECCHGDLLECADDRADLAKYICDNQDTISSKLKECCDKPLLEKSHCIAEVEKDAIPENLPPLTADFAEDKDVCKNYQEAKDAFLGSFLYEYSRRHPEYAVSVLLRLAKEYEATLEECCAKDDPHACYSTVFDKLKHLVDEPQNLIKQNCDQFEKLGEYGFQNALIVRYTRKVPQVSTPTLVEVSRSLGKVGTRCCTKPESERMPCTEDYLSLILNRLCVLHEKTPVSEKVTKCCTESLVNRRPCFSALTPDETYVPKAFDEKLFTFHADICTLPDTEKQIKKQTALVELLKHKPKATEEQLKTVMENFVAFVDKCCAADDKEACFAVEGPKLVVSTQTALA
Experiment [1] is described as follows: probe aXIP binding to arrayed compounds – biochemical, NeuroSMM set, 635/667 nm fluorescence, primary screen (AID 1119).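 Also: probe is the protein aXip251-270 applied at 1 µg/mL to compound-printed slides; binding of probe to printed compounds measured as 667 nm fluorescence plus signal to noise.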 The settings on record: small-molecule microarray, higher = more signal, called active from +8 up or from −8 down.
The nature of experiment [2]: probe aNOTCH3 binding on compound microarray – biochemical, small-molecule microarray, 635/667 nm fluorescence, primary screen (AID 1120).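 Also: probe is a biotin-tagged antibody raised against NOTCH3 rather than NOTCH3 protein; score merges spot fluorescence near 667 nm with spot signal to noise.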 The settings on record: higher = more signal.
Experiment [3] is described as follows: probe aNOTCH2 binding on compound microarray – biochemical, small-molecule microarray, 635/667 nm fluorescence, primary screen (AID 1121).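 Also: score merges feature fluorescence read at 667 nm with its signal to noise.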 The settings on record: higher = more signal.
For experiment [4], the target named is Carbonic anhydrase 2 (Homo sapiens) (UniProt P00918). As to the kind of experiment: compounds binding carbonic anhydrase 2 – biochemical, small-molecule microarray, Alexa647-labelled CAII, profiling panel (AID 1122). The settings on record: CAII-A647 binding fluorescence, higher = more signal.
The nature of experiment [5]: COS7 lysate on small-molecule microarray, probe aHis, 635 nm (AID 1123).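 Also: z-score combines 667nm fluorescence intensity with signal-to-noise per printed compound spot.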 The settings on record: COS7 cell lysate, fluorescence, higher = more signal.
Experiment [6] is described as follows: probe aLAP1 signal on lysate-treated microarray – cell lysate, small-molecule microarray, COS7 lysate, primary screen (AID 1124).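 Also: lysate comes from COS7 cells expressing LAP1 and is applied at 0.3 µg/mL; score merges spot fluorescence near 667 nm with signal-to-noise over triplicate slides.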 The settings on record: probe aLAP1, fluorescence, higher = more signal.
The subject of the next experiment is Sam68 (KHDRBS1). In words: compounds binding KHDRBS1 protein – biochemical, small-molecule microarray, 635 nm fluorescence, primary screen (AID 1125).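 Also: score merges 667 nm channel intensity with signal to noise over triplicate slides.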 The settings on record: higher = more signal.
Experiment [7] deals with Chordin-like protein 2 (CHRDL2). As to the kind of experiment: compounds binding chordin-like 2 – biochemical, small-molecule microarray, 635 nm fluorescence, primary screen (AID 1126).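 Also: printed compound slides probed with Chrdl2 protein at 4 µg/mL for 1 h at 4 C; score merges 667 nm emission intensity with signal to noise over three replicate slides.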 The settings on record: fluorescence 635 nm, higher = more signal.
Experiment [8] deals with Concanavalin-A (Canavalia ensiformis) (UniProt P02866). As to the kind of experiment: compounds binding concanavalin A lectin – biochemical, small-molecule microarray, Alexa647 label, 635 nm, artefact control for SMM control protein annotation, primary screen (AID 1127).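 Also: z combines 667 nm emission intensity with signal-to-noise across three replicate slides.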 The settings on record: ConA-A647 binding fluorescence, higher = more signal.
Chain of Concanavalin-A (Canavalia ensiformis) (P02866 whole entry, looked up): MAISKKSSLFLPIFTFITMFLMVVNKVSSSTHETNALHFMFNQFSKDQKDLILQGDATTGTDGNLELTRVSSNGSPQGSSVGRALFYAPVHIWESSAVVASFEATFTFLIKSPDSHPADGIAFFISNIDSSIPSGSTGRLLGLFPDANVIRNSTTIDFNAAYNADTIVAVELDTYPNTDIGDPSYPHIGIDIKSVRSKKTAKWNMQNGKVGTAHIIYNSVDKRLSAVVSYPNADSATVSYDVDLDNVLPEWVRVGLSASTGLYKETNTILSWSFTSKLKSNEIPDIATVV
The nature of experiment [9]: compounds binding Alexa647 anti-His antibody – biochemical, small-molecule microarray, 635 nm fluorescence, artefact control for SMM control protein annotation, primary screen (AID 1128).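 Also: score merges feature fluorescence with signal-to-noise for each printed compound spot.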 The settings on record: higher = more signal.
Experiment [10] deals with Human papillomavirus type 1a E7 protein (residues 1-88). As to the kind of experiment: HPV1a E7 small-molecule binders, primary screen, biochemical, small-molecule microarray, residues 1-88, 635 nm (AID 1129). The settings on record: small-molecule microarray binding, fluorescence 635 nm; higher = more signal.
The target of experiment [11] is Focal adhesion kinase 1 (Homo sapiens) (UniProt Q05397). In words: PTK2 protein binding on printed compound slides – biochemical, small-molecule microarray, 635/667 nm fluorescence, BSA, DTT, primary screen (AID 1130).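 Also: composite of spot emission at 667 nm and signal to noise over triplicate slides.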 The settings on record: 635 nm fluorescence, higher = more signal.
Chain of Focal adhesion kinase 1 (Homo sapiens) (Q05397 whole entry, looked up): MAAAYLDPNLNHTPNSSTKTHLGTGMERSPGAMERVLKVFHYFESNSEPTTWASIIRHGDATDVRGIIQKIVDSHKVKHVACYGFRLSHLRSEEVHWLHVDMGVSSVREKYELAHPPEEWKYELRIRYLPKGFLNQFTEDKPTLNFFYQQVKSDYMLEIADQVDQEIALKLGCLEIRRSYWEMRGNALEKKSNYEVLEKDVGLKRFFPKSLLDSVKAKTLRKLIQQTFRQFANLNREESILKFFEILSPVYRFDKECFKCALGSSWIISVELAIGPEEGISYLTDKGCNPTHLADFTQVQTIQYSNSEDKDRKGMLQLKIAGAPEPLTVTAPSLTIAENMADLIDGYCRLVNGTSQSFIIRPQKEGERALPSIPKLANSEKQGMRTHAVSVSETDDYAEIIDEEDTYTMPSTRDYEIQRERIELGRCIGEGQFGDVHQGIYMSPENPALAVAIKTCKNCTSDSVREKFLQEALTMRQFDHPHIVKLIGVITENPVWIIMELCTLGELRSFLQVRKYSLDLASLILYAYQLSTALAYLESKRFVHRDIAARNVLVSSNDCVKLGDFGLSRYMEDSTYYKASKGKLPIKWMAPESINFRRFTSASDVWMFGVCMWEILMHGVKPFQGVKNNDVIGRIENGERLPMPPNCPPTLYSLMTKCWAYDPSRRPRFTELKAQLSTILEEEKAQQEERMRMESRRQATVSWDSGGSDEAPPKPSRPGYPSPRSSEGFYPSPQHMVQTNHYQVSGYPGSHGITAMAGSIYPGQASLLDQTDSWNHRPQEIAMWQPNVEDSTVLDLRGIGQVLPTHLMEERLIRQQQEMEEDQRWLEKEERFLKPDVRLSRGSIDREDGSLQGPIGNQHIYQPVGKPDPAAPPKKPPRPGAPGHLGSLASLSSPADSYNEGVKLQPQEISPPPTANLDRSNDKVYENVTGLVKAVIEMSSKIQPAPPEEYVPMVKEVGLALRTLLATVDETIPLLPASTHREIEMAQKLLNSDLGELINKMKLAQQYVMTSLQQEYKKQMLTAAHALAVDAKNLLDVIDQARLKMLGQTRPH
For experiment [12], the system named is Fibrinogen (Alexa647-labelled). As to the kind of experiment: Alexa647-fibrinogen binding to printed small molecules – biochemical, small-molecule microarray, 635/667 nm fluorescence, artefact control for SMM control-protein annotation, profiling panel (AID 1131).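 Also: z-score merges 667 nm fluorescence with per-spot signal-to-noise over triplicate slides.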 The settings on record: fibrinogen-A647 binding fluorescence, higher = more signal.
Experiment [13] deals with Follistatin (Homo sapiens) (UniProt P19883). In words: FST protein binding to printed compounds – biochemical, small-molecule microarray, 635/667 nm fluorescence, primary screen (AID 1132). The settings on record: 635 nm fluorescence, higher = more signal.
Chain of Follistatin (Homo sapiens) (P19883 whole entry, looked up): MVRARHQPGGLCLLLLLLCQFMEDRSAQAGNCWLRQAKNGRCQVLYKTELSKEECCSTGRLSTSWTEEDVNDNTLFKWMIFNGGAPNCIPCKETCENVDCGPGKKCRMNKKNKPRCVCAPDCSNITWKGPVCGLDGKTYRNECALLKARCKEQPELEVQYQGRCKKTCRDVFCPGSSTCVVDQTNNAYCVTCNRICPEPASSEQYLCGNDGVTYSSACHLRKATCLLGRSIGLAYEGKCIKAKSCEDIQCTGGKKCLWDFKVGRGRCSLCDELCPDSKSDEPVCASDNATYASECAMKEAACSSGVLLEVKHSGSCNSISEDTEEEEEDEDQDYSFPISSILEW
For experiment [14], the target named is Fibroblast growth factor 2 (Homo sapiens) (UniProt P09038). As to the kind of experiment: basic fibroblast growth factor binding to printed compounds – biochemical, small-molecule microarray, 635/667 nm fluorescence, primary screen (AID 1133). The settings on record: FGF2, fluorescence 635/667, higher = more signal.
Chain of Fibroblast growth factor 2 (Homo sapiens) (P09038 whole entry, looked up): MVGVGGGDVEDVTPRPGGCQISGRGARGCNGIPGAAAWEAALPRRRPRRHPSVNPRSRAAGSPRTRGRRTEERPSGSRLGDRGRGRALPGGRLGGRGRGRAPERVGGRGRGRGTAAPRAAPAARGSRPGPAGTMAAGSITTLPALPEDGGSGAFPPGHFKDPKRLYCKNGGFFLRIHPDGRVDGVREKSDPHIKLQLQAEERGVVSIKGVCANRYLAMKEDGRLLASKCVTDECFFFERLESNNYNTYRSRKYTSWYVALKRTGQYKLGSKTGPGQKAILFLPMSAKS
Experiment [15] is described as follows: JC-1 mitochondrial potential readout, lung cancer cells – cell-based, A549, JC-1 fluorescence, basal, 24 h, 100 nL, profiling panel (AID 1138).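 Also: A549 lung adenocarcinoma cells under basal conditions with no added stimulus; test concentration not given here.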 The settings on record: higher = more signal.
A further experiment relates to Lefty1. In words: Lefty1 protein binding to printed compounds – biochemical, small-molecule microarray, 635/667 nm fluorescence, primary screen (AID 1139). The settings on record: fluorescence 635/667, higher = more signal.
The test system of experiment [16] is wheat germ agglutinin (Triticum aestivum), Alexa647-labelled. As to the kind of experiment: Alexa647-WGA lectin binding to printed small molecules – biochemical, small-molecule microarray, 635/667 nm fluorescence, artefact control for SMM control-protein annotation, profiling panel (AID 1140).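 Also: score merges 667 nm feature emission with signal to noise over triplicate slides.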 The settings on record: WGA-A647 binding, 635 nm fluorescence, higher = more signal.

Experiment [17] deals with Luciferin 4-monooxygenase (Photinus pyralis) (UniProt P08659). As to the kind of experiment: inhibition of purified Photinus pyralis luciferase – biochemical, luminescence, purified enzyme, 2006 set, primary screen (AID 1141).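 Also: cell-free assay with purified firefly luciferase at 100 ng per well in PBS; test concentration not given here.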 The settings on record: purified firefly luciferase, SteadyGlo luminescence, 30 min; higher = more signal, called active from +8 up or from −8 down.
Chain of Luciferin 4-monooxygenase (Photinus pyralis) (P08659 whole entry, looked up): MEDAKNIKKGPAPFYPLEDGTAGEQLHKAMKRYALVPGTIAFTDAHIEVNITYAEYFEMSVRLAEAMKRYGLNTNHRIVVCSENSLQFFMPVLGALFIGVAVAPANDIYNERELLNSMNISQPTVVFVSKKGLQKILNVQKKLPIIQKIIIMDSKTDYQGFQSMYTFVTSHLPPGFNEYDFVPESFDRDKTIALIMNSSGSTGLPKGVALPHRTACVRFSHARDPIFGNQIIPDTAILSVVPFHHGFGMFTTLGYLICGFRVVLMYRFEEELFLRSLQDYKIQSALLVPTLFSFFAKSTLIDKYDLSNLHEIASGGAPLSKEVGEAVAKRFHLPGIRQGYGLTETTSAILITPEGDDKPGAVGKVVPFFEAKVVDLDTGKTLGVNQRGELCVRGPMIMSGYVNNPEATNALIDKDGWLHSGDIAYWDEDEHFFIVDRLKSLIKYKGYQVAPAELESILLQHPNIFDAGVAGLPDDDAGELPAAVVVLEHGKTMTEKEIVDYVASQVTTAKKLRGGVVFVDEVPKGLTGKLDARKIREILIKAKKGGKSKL

The structures appear in SMILES notation. Activity calls are given as the source filed them.

With `C=CCC(OC(C)=O)[C@@H]1[C@@H](N(Cc2cc3ccccc3o2)C(=O)c2ccc(-c3ccccc3)cc2)c2cc(OCCCO)ccc2N1C(=O)Cc1ccc(OC)cc1` (stereo not given in full), the composite z-score with Albumin (Bos taurus) was 0.0787; in experiment [2] it was -0.0189; in [3], -0.14; in experiment [4], -0.284; in experiment [5], 0.401; in experiment [6], -0.237. Moreover, the composite z-score with Sam68 (KHDRBS1) is 0.0416; in experiment [7], 0.186; in experiment [8], 0.444; in experiment [9], -0.289; in experiment [10], -0.27; in experiment [11], -0.19. The composite z-score worked out at 0.457 in experiment [12]; 0.453 in experiment [13]; 0.245 in [14]; 0.16 in the experiment on Lefty1; 0.307 in experiment [16]. Besides, the composite Z-score in experiment [1] is 0.443 (inactive). Moreover, the z-score in experiment [15] is 0.64; in [17], -0.189 (inactive).
As for `COC(=O)[C@@]1(Cc2ccc(F)cc2)[C@H]2c3cc(C(=O)N4CCCC4)n(CC4CC4)c3C[C@H]2CN1C(=O)c1ccccc1`, the composite z-score with Albumin (Bos taurus) was 0.87; in experiment [2], 1.07; in experiment [3], 0.416; in experiment [4], 0.765; in experiment [5] it was 2.99; in [6] it was 0.888. Besides, the composite z-score with Sam68 (KHDRBS1) is 1.3; in experiment [7], -0.621; in [8], 0.553; in experiment [9], 2.46; in [10], 1.28; in [11], 0.467. In addition, the composite z-score in [12] is 1.03; in experiment [13], 1.26; in experiment [14] it was 0.107; in the experiment with Lefty1, -0.39; in [16], 0.718. Also, in experiment [1], the composite Z-score was 1.5 (inactive). For the same compound, the z-score in [15] was 0.699; in experiment [17], 1.35 (inactive).
Consider `[N-]=[N+]=NCc1ccccc1[C@H]1OC(c2ccc(OCCCO)cc2)=N[C@@]1(Cc1ccccc1)C(=O)NCCN1CCOCC1`, for which the composite z-score with Albumin (Bos taurus) is 0.985; in [2], 0.576; in experiment [3] it was -0.0531; in experiment [4], 0.696; in experiment [5] it was 2.61; in experiment [6], 0.961. The composite z-score with Sam68 (KHDRBS1) amounted to 1.3; in [7], 0.104; in [8], 1.12; in experiment [9], 2.04; in experiment [10], 1.26; in [11] it was 0.514. In addition, the composite z-score in experiment [12] stood at 0.915; in experiment [13], 1.33; in experiment [14], 1.63; with Lefty1, 0.332; in experiment [16] it was 0.531. In addition, the composite Z-score in experiment [1] is 0.0851 (inactive). In addition, the z-score in [15] is 1.87; in experiment [17], -3.29 (inactive).
Take `COCCOC(=O)N1C(=O)[C@@]2(c3cc(C#Cc4ccc(OC)cc4)ccc31)[C@H](c1ccc(OCCO)cc1)N1[C@H](c3ccccc3)[C@H](c3ccccc3)OC(=O)[C@H]1[C@@H]2C(=O)Nc1nc2ccccc2s1`: the composite z-score was 0.862 with Albumin (Bos taurus); -0.0967 in [2]; 0.0402 in [3]; 0.309 in experiment [4]; 1.3 in experiment [5]; 0.176 in experiment [6]. In addition, the composite z-score was 1.29 in the experiment with Sam68 (KHDRBS1); -0.122 in experiment [7]; 1.13 in [8]; 0.52 in experiment [9]; 1.16 in experiment [10]; 0.415 in experiment [11]. For the same compound, the composite z-score came out at 0.707 in experiment [12]; 1.05 in experiment [13]; 0.464 in experiment [14]; 0.676 with Lefty1; 0.609 in experiment [16]. Moreover, the composite Z-score in experiment [1] was -0.436 (inactive). The z-score was -2.05 in experiment [15] and -1.27 (inactive) in experiment [17].
With `CCc1cccc(NC(=O)O[C@H]2[C@H](OC(=O)Nc3ccccc3)[C@H](OC(=O)Nc3ccccc3)[C@@H](OC)O[C@@H]2CO)c1`, the composite z-score with Albumin (Bos taurus) was 0.902; in experiment [2], 0.211; in [3] it was -0.0481; in experiment [4] it was 0.663; in [5], 2.57; in experiment [6], 0.814. Further, the composite z-score was 1.29 with Sam68 (KHDRBS1); -0.539 in [7]; 1 in [8]; 1.14 in [9]; 1.26 in [10]; 1.53 in experiment [11]. Also, the composite z-score in [12] was 0.571; in experiment [13], 1.16; in experiment [14], 0.216; in the experiment on Lefty1 it was 0.0478; in [16], 0.751. In experiment [1], the composite Z-score is 1.21 (inactive). The z-score in experiment [15] was -1.55; in experiment [17] it was 0.234 (inactive).
With `O=C1C2C=CC(C(O)c3cccc(O)c3)N(Nc3ccccc3)C2C(=O)N1c1ccccc1` (stereo not given), the composite z-score with Albumin (Bos taurus) is 0.818; in experiment [2] it was 0.185; in experiment [3], -0.155; in experiment [4] it was 0.792; in experiment [5], 0.653; in experiment [6] it was 0.069. In addition, the composite z-score with Sam68 (KHDRBS1) was 0.16; in experiment [7], -0.201; in experiment [8], 0.338; in [9], 0.811; in [10] it was 0.452; in experiment [11] it was 0.0964. Besides, the composite z-score in [12] was 0.881; in [13], 0.323; in experiment [14], -0.202; in the experiment with Lefty1, -0.199; in experiment [16] it was 0.0207. Besides, the composite Z-score in [1] was 0.365 (inactive). The z-score in [15] was -0.319; in experiment [17], 0.509 (inactive).
